The record followed here is the supplement of paper PMC11026393.

Experiment in all cases: difference in mean normalized H2B-mRuby nuclear fluorescence intensity relative to DMSO control (normalized intensity difference (DMSO = 0)); higher = stronger increase in transgene reporter fluorescence
Details in all cases: 24 h

One assay concerns H1299. Put shortly: (§1)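 Each value is the shift in mean per-nucleus normalized H2B-mRuby intensity relative to DMSO-treated cells. Cancer cell lines carrying stable, lentivirally transduced H2B-mRuby2 under hygromycin selection were exposed to drug for 24 h, with DMSO kept equal across wells. Unstained cells were imaged on a Leica DMI8 with bright-field autofocus, using 541–551 nm excitation and 565–605 nm emission. Data come from about 3 repeats of 4 fields each.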

Another assay deals with LN-18. In outline: as §1
The test system of another assay is SK-OV-3. In outline: as §1

In the case of `C[C@@H](Oc1cc(-c2cnn(C3CCNCC3)c2)cnc1N)c1c(Cl)ccc(F)c1Cl` (concentration unit: uM), the difference in the assay with H1299 (concentration: 0.25) is 0.0337; in the assay with H1299 (concentration: 1) it was -0.111; in the assay with H1299 (concentration: 2.5), -0.0387; in the assay with H1299 (concentration: 5), 0.194; in the assay on H1299 (concentration: 10), 0.228.
Take `COc1cc([C@@H]2c3cc4c(cc3[C@@H](O[C@@H]3O[C@@H]5CO[C@@H](C)O[C@H]5[C@H](O)[C@H]3O)[C@H]3COC(=O)[C@H]23)OCO4)cc(OC)c1O` (concentration unit: uM): the difference came out at 0.0338 in the assay on LN-18 (concentration: 1); 0.04 in the assay with LN-18 (concentration: 2.5); 0.0489 with LN-18 (concentration: 5); 0.0688 in the assay on LN-18 (concentration: 10); 0.0487 in the assay with LN-18 (concentration: 20); 0.0528 in the assay with SK-OV-3 (concentration: 1). Also, the difference in the assay with SK-OV-3 (concentration: 2.5) stood at 0.00327; with SK-OV-3 (concentration: 5), 0.00917; with SK-OV-3 (concentration: 10), 0.159; in the assay on SK-OV-3 (concentration: 20) it was 0.266.
Regarding `COc1cc(Nc2c(C#N)cnc3cc(OCCCN4CCN(C)CC4)c(OC)cc23)c(Cl)cc1Cl` (concentration unit: uM), the difference was -0.202 in the assay on H1299 (concentration: 0.25); -0.134 in the assay with H1299 (concentration: 1); -0.0971 in the assay with H1299 (concentration: 2.5); -0.166 in the assay on H1299 (concentration: 5); -0.0502 with H1299 (concentration: 20).
`O=C(c1cc(Cc2n[nH]c(=O)c3ccccc23)ccc1F)N1CCN(C(=O)C2CC2)CC1` (concentration unit: uM): the difference with H1299 (concentration: 1) was -0.0151; in the assay with H1299 (concentration: 2.5), -0.0147; with H1299 (concentration: 5), 0.0174; in the assay on H1299 (concentration: 10), 0.0357; in the assay with H1299 (concentration: 25) it was 0.0633.
For `COc1cc2ncnc(Nc3ccc(F)c(Cl)c3)c2cc1OCCCN1CCOCC1` (concentration unit: uM), the difference with LN-18 (concentration: 1) was 0.099; in the assay on LN-18 (concentration: 2.5), 0.00859; in the assay with LN-18 (concentration: 5) it was 0.0147; in the assay on LN-18 (concentration: 10), 0.0212; in the assay on LN-18 (concentration: 20), 0.00315; with SK-OV-3 (concentration: 1), 0.00612. For the same compound, the difference with SK-OV-3 (concentration: 2.5) was -0.00968; in the assay with SK-OV-3 (concentration: 5) it was 0.0329; in the assay with SK-OV-3 (concentration: 10) it was 0.0831; with SK-OV-3 (concentration: 20), 0.0836.
`N#CC[C@H](C1CCCC1)n1cc(-c2ncnc3[nH]ccc23)cn1` (concentration unit: uM): the difference in the assay with H1299 (concentration: 1) is 0.0876; in the assay with H1299 (concentration: 2.5), -0.0462; in the assay with H1299 (concentration: 5), -0.0185; in the assay with H1299 (concentration: 10), -0.0963; with H1299 (concentration: 25) it was 0.115.
In the case of `O=c1[nH]cc(F)c(=O)[nH]1` (concentration unit: uM), the difference with H1299 (concentration: 1) was -0.0723; with H1299 (concentration: 2.5) it was -0.0395; in the assay on H1299 (concentration: 5), -0.107; in the assay on H1299 (concentration: 10), -0.0707; in the assay with H1299 (concentration: 25), -0.0709.
In the case of `COc1cccc2c1C(=O)c1c(O)c3c(c(O)c1C2=O)C[C@@](O)(C(=O)CO)C[C@@H]3O[C@H]1C[C@H](N)[C@H](O)[C@H](C)O1` (concentration unit: nM), the difference in the assay on H1299 (concentration: 25) was 0.0124; in the assay on H1299 (concentration: 100) it was 0.112; with H1299 (concentration: 250), 0.0484; with H1299 (concentration: 1000), 0.0826; with H1299 (concentration: 2500), 0.218; with LN-18 (concentration: 25) it was -0.017. Moreover, the difference is -0.0175 in the assay on LN-18 (concentration: 100); 0.0434 in the assay with LN-18 (concentration: 250); 0.361 in the assay on LN-18 (concentration: 1000); 0.899 with LN-18 (concentration: 2500); -0.00185 with SK-OV-3 (concentration: 25); 0.13 in the assay with SK-OV-3 (concentration: 100). Moreover, the difference with SK-OV-3 (concentration: 250) turned out to be 0.133; with SK-OV-3 (concentration: 1000) it was 0.252; with SK-OV-3 (concentration: 2500), 0.93.
Consider `Nc1ncn([C@@H]2O[C@H](CO)[C@@H](O)[C@H]2O)c(=O)n1` (concentration unit: uM), for which the difference in the assay with LN-18 (concentration: 1) turned out to be 0.03; in the assay on LN-18 (concentration: 2.5) it was 0.0353; in the assay with LN-18 (concentration: 5), 0.0211; in the assay on LN-18 (concentration: 10), 0.0474; in the assay with LN-18 (concentration: 20), 0.00195; with SK-OV-3 (concentration: 1) it was 0.0139. Besides, the difference with SK-OV-3 (concentration: 2.5) was -0.0364; in the assay with SK-OV-3 (concentration: 5) it was 0.0517; in the assay with SK-OV-3 (concentration: 10), 0.126; in the assay with SK-OV-3 (concentration: 20) it was 0.105.
In the case of `COc1cc(Nc2ncc3c(n2)-c2ccc(Cl)cc2C(c2c(F)cccc2OC)=NC3)ccc1C(=O)O` (concentration unit: nM), the difference was -0.0235 with H1299 (concentration: 10); -0.0295 in the assay with H1299 (concentration: 50); 0.00737 in the assay on H1299 (concentration: 250); 0.159 with H1299 (concentration: 500); 0.136 in the assay on H1299 (concentration: 1000).
Turning to `Cc1nc(Nc2ncc(C(=O)Nc3c(C)cccc3Cl)s2)cc(N2CCN(CCO)CC2)n1` (concentration unit: nM), the difference in the assay on H1299 (concentration: 25) was -0.00395; with H1299 (concentration: 100), 0.0114; with H1299 (concentration: 250), 0.0693; in the assay with H1299 (concentration: 1000) it was 0.167; with H1299 (concentration: 2500), 0.163; with LN-18 (concentration: 25) it was 0.0292. Moreover, the difference is 0.0217 in the assay on LN-18 (concentration: 100); 0.0754 in the assay with LN-18 (concentration: 250); 0.0482 with LN-18 (concentration: 1000); -0.0509 with LN-18 (concentration: 2500); 0.111 in the assay with SK-OV-3 (concentration: 25); 0.606 with SK-OV-3 (concentration: 100). Further, the difference with SK-OV-3 (concentration: 250) stood at 0.528; with SK-OV-3 (concentration: 1000), 0.636; in the assay with SK-OV-3 (concentration: 2500) it was 0.551.
In the case of `O=C(NOC[C@H](O)CO)c1ccc(F)c(F)c1Nc1ccc(I)cc1F` (concentration unit: uM), the difference with H1299 (concentration: 0.05) is -0.0791; with H1299 (concentration: 0.1), -0.114; with H1299 (concentration: 0.25) it was -0.172; in the assay with H1299 (concentration: 1), -0.174; with H1299 (concentration: 5), -0.199.
On to `Cc1[nH]c2ccccc2c1CCNCc1ccc(/C=C/C(=O)NO)cc1` (concentration unit: nM), for which the difference in the assay on H1299 (concentration: 10) was determined as 0.43; in the assay on H1299 (concentration: 25), 0.738; with H1299 (concentration: 50), 0.733; in the assay with H1299 (concentration: 100), 0.864; with H1299 (concentration: 250), 0.886; with H1299 (concentration: 500) it was 0.923. For the same compound, the difference with LN-18 (concentration: 10) came to 0.22; in the assay with LN-18 (concentration: 50), 0.459; in the assay with LN-18 (concentration: 100), 0.491; in the assay on LN-18 (concentration: 250), 0.528; with LN-18 (concentration: 500) it was 0.494; in the assay on SK-OV-3 (concentration: 10), 0.269. Besides, the difference with SK-OV-3 (concentration: 50) amounted to 1.12; in the assay with SK-OV-3 (concentration: 100), 1.16; with SK-OV-3 (concentration: 250), 1.1; in the assay on SK-OV-3 (concentration: 500), 1.13.
Consider `CC[C@]1(O)C[C@H]2CN(CCc3c([nH]c4ccccc34)[C@@](C(=O)OC)(c3cc4c(cc3OC)N(C=O)[C@H]3[C@@](O)(C(=O)OC)[C@H](OC(C)=O)[C@]5(CC)C=CCN6CC[C@]43[C@@H]65)C2)C1` (concentration unit: nM), for which the difference in the assay on H1299 (concentration: 2.5) was -0.165; in the assay on H1299 (concentration: 10), -0.0783; with H1299 (concentration: 25), -0.00792; in the assay with H1299 (concentration: 100) it was -0.00267; in the assay on H1299 (concentration: 250), -0.0899.
Turning to `CO[C@H]1/C=C\C=C(/C)C(=O)NC2=CC(=O)C(NCCN(C)C)=C(C[C@@H](C)C[C@H](OC)[C@H](O)[C@@H](C)/C=C(\C)[C@@H]1OC(N)=O)C2=O` (concentration unit: nM), the difference in the assay with H1299 (concentration: 5) is 0.0988; in the assay on H1299 (concentration: 25) it was 0.27; with H1299 (concentration: 50), 0.565; with H1299 (concentration: 100) it was 0.538; with H1299 (concentration: 500) it was 0.571.
As for `C[C@@H]1C[C@H](N)C[C@H](c2ccncc2NC(=O)c2ccc(F)c(-c3c(F)cccc3F)n2)C1`, the difference in the assay on H1299 (concentration: 1) turned out to be 0.00842; in the assay on H1299 (concentration: 2.5), 0.0956; in the assay with H1299 (concentration: 5) it was 0.0409; in the assay on H1299 (concentration: 10) it was 0.137; in the assay with H1299 (concentration: 25) it was 0.227.
